Assay outcomes (PubChem)
VLA-4 inh – inhibition in a human VLA-4 binding assay | inhibition, % (about 7 µM as worked out from the volumes in the protocol) | VLA-4 expressing cells, ligand binding flow cytometry | 330,000 tested, 0.2% active; in the data active means inhibition above about 50%
Bfl-1 A1 inh – inhibitors of the anti-apoptotic protein A1, read as caspase activation; MEF A1-2A-BIM cells, Caspase-Glo 3/7 luminescence, 3 h; percent of clofoctol response, vehicle zero; caspase activation, % (test concentration not listed); 330,000 tested, 0.066% active; AID 2462;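 active means over half of replicate activation scores above 10%, or exactly half above 10 with the replicate mean above 10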
SUMO Mot1 rescue – inhibitors of SUMOylation pathway: yeast Mot1-301 growth rescue; S. cerevisiae Mot1-301 growth rescue, ATP luminescence, 38.5C; percent above DMSO median, 100 means doubled; growth rescue, % at 18.8 µM; 320,000 tested, 1% active;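 active means every valid replicate shows activation above 250% relative to neutral control wells; inactive means the rest, any valid replicate at or below 250%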
Efflux pump inh – inhibitors of Candida antifungal efflux pumps expressed in yeast; 330,000 tested, 0.44% active; AID 485275; inhibition, % at 10 µM; S. cerevisiae Candida pump triplex, Nile Red efflux;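 active means plate passing quality check with inhibition over a set limit, or well fluorescence over plate mean plus 4 SD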;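 further: Nile Red retained in pooled yeast measured as flow cytometry median fluorescence; higher means more Nile Red kept so more efflux inhibition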
AHR act – activators of human aryl hydrocarbon receptor; P35869; AHR-responsive luciferase reporter cells, luminescence; activation, % at 5 µM; 320,000 tested, 2.5% active; in the data active means activation above about 47%
Target sequence (P35869 whole entry, looked up): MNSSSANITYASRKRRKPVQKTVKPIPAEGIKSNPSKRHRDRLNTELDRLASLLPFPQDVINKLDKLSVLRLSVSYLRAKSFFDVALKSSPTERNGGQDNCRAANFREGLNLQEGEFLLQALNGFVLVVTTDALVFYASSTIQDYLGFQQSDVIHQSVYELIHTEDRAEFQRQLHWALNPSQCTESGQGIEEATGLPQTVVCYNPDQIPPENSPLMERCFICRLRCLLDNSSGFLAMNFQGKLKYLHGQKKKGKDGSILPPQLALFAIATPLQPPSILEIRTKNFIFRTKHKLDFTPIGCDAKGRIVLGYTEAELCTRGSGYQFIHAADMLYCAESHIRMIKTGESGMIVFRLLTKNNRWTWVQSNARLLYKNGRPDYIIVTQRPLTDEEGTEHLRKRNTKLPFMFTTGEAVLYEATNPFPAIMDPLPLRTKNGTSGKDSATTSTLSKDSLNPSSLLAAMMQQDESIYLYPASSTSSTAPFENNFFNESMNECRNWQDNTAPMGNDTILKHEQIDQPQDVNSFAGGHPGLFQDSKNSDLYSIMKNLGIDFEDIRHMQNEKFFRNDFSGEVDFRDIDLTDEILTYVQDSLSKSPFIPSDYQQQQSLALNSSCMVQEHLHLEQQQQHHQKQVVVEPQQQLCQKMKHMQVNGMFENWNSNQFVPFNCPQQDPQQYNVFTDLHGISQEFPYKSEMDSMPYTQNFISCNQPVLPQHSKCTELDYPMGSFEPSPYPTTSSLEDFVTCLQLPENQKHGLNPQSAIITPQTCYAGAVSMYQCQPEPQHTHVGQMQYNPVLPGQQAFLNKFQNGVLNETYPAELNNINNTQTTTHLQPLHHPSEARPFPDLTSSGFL
ALR H2O2 inh – human ALR oxidase inhibition via reduced H2O2. P55789. purified ALR, DTT oxidation, H2O2 HRP-luminol luminescence. inhibition, % (concentration not given with the values). 290,000 tested, 3.8% active;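 active means mean replicate inhibition above about 79%, with every replicate also reaching it, limit read from the data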
Hits are given with their value. Rows were chosen to be rich in hits. Some 7.2% of all compounds tested hit in one or more screens of this group.

For Cc1ccsc1/C=N\Nc1cn[nH]c(=O)c1Cl the results were VLA-4 inh inactive, Bfl-1 A1 inh inactive, SUMO Mot1 rescue inactive, Efflux pump inh inactive, AHR act inactive and ALR H2O2 inh inactive.
Screening CCOCC(=O)Nc1c(C(=O)Nc2ccc3c(c2)OCCO3)oc2ccccc12 returned VLA-4 inh inactive, Bfl-1 A1 inh inactive, SUMO Mot1 rescue inactive, Efflux pump inh inactive, AHR act 65 and ALR H2O2 inh inactive.
`Cc1nccc(-c2cc(-c3ccc(Cl)cc3Cl)no2)n1` gave VLA-4 inh inactive, Bfl-1 A1 inh inactive, SUMO Mot1 rescue 328, Efflux pump inh inactive, AHR act inactive and ALR H2O2 inh inactive.
For COc1ccccc1N1C(=O)CC(Sc2nccc(C)n2)C1=O (stereo not drawn) the results were VLA-4 inh inactive, Bfl-1 A1 inh inactive, SUMO Mot1 rescue inactive, Efflux pump inh inactive, AHR act inactive and ALR H2O2 inh inactive.
For O=c1c2cc(Br)ccc2[nH]c(=S)n1Cc1ccccn1 the results were VLA-4 inh inactive, Bfl-1 A1 inh inactive, SUMO Mot1 rescue inactive, Efflux pump inh inactive, AHR act 67 and ALR H2O2 inh 93.
`CCCCC(=O)OCC(=O)Nc1ccc(SC(F)F)cc1` gave VLA-4 inh inactive, Bfl-1 A1 inh inactive, SUMO Mot1 rescue inactive, Efflux pump inh inactive, AHR act inactive and ALR H2O2 inh 97.8.
`Cc1ccc(CSC2=Nc3sccc3C3=NC(=O)CN23)cc1` gave VLA-4 inh inactive, Bfl-1 A1 inh inactive, SUMO Mot1 rescue inactive, Efflux pump inh inactive, AHR act inactive and ALR H2O2 inh inactive.
For O=C(C1=C(O)C(=O)N(CCN2CCOCC2)C1c1ccc(Cl)cc1)c1cc2ccccc2o1 (stereo not drawn) the results were VLA-4 inh inactive, Bfl-1 A1 inh inactive, SUMO Mot1 rescue inactive, Efflux pump inh inactive, AHR act inactive and ALR H2O2 inh inactive.
Screening CC1Cc2ccccc2N1Cc1cccc(S(=O)(=O)N(C)C)c1 (stereo not drawn) returned VLA-4 inh inactive, Bfl-1 A1 inh inactive, SUMO Mot1 rescue inactive, Efflux pump inh inactive, AHR act inactive and ALR H2O2 inh 99.
Screening CCCC(=O)N(CCN1CCOCC1)c1nc2cc(C)c(C)cc2s1 returned VLA-4 inh inactive, Bfl-1 A1 inh inactive, SUMO Mot1 rescue inactive, Efflux pump inh inactive, AHR act inactive and ALR H2O2 inh 95.
Cc1cccc(-n2nnc3cnn(C)c3c2=O)c1 was read as VLA-4 inh inactive, Bfl-1 A1 inh inactive, SUMO Mot1 rescue inactive, Efflux pump inh inactive and AHR act 59.7.
For CN(C)/C=C(\C#N)C(=O)Nc1ccccc1 the results were VLA-4 inh inactive, Bfl-1 A1 inh inactive, SUMO Mot1 rescue inactive, Efflux pump inh inactive, AHR act inactive and ALR H2O2 inh inactive.
Screening CC(=O)Nc1sc(N/N=C\c2ccccc2F)nc1-c1cccs1 returned VLA-4 inh inactive, Bfl-1 A1 inh inactive, SUMO Mot1 rescue inactive, Efflux pump inh inactive, AHR act inactive and ALR H2O2 inh inactive.
Nc1ccc2c(c1)-c1ccccc1S(=O)(=O)N2 was read as VLA-4 inh inactive, Bfl-1 A1 inh inactive, SUMO Mot1 rescue inactive, Efflux pump inh inactive, AHR act inactive and ALR H2O2 inh 99.8.
Screening Cc1ccc(C(=O)Nc2ccc(N3CCOCC3)nc2)cc1 returned VLA-4 inh inactive, Bfl-1 A1 inh inactive, SUMO Mot1 rescue inactive, Efflux pump inh inactive, AHR act inactive and ALR H2O2 inh inactive.
For Nc1ccc2nc(SCc3ccccc3F)sc2c1 the results were VLA-4 inh inactive, Bfl-1 A1 inh inactive, SUMO Mot1 rescue inactive, Efflux pump inh inactive, AHR act inactive and ALR H2O2 inh 99.
For O=C(N/N=C/c1ccc(Br)cc1)c1ccccc1-n1cccc1 the results were VLA-4 inh inactive, Bfl-1 A1 inh inactive, SUMO Mot1 rescue inactive, Efflux pump inh inactive, AHR act 71 and ALR H2O2 inh inactive.
For CC(=O)Nc1ccc(NCc2cccs2)cc1 the results were VLA-4 inh inactive, Bfl-1 A1 inh inactive, SUMO Mot1 rescue inactive, Efflux pump inh inactive, AHR act inactive and ALR H2O2 inh 95.1.
Screening Cc1ccc(SCC(=O)N2CCN(c3ccccn3)CC2)cc1 returned VLA-4 inh inactive, Bfl-1 A1 inh inactive, SUMO Mot1 rescue inactive, Efflux pump inh inactive, AHR act inactive and ALR H2O2 inh inactive.
Screening Cc1ccc(NC(=O)C=NOCC(=O)Nc2cc(C)cc(C)c2)cc1 returned VLA-4 inh inactive, Bfl-1 A1 inh inactive, SUMO Mot1 rescue inactive, Efflux pump inh inactive, AHR act inactive and ALR H2O2 inh inactive.
Screening O=C(NCCN1CCOCC1)c1ccc(F)cc1 returned VLA-4 inh inactive, Bfl-1 A1 inh inactive, SUMO Mot1 rescue inactive, Efflux pump inh inactive, AHR act inactive and ALR H2O2 inh inactive.
Screening COc1ccc(CCNC(=O)c2csc3c2CCCC3)cc1OC returned VLA-4 inh inactive, Bfl-1 A1 inh inactive, SUMO Mot1 rescue inactive, Efflux pump inh inactive and AHR act inactive.
`CCOc1ccc(/C=N/Nc2nc(=O)[nH]nc2C)cc1OC` gave VLA-4 inh inactive, Bfl-1 A1 inh inactive, SUMO Mot1 rescue inactive, Efflux pump inh inactive, AHR act inactive and ALR H2O2 inh inactive.
`O=C(CCn1c(=O)oc2ccccc21)NC1=NCCS1` gave VLA-4 inh inactive, Bfl-1 A1 inh inactive, SUMO Mot1 rescue 342, Efflux pump inh inactive, AHR act inactive and ALR H2O2 inh inactive.
Screening Cc1ccnc(SCc2ccc(C(=O)O)cc2)n1 returned VLA-4 inh inactive, Bfl-1 A1 inh inactive, SUMO Mot1 rescue inactive, Efflux pump inh inactive, AHR act inactive and ALR H2O2 inh inactive.
CCOC(=O)C1C(=O)CC(C)(O)C(C(=O)OCC)C1c1ccc(NC(C)=O)cc1 (stereo not drawn) was read as VLA-4 inh inactive, Bfl-1 A1 inh inactive, SUMO Mot1 rescue inactive, Efflux pump inh inactive, AHR act inactive and ALR H2O2 inh inactive.
Screening COc1cc(NC(=O)C[n+]2ccc(C(=O)c3ccccc3)cc2)cc(OC)c1 returned VLA-4 inh inactive, Bfl-1 A1 inh inactive, SUMO Mot1 rescue inactive, Efflux pump inh inactive, AHR act inactive and ALR H2O2 inh inactive.
Screening Cc1nn(C)c(Oc2ccc(Cl)cc2)c1C(=O)Nc1ccc(F)cc1F returned VLA-4 inh inactive, Bfl-1 A1 inh inactive, SUMO Mot1 rescue 312, Efflux pump inh inactive, AHR act inactive and ALR H2O2 inh inactive.
For Cc1nc(N/N=C/c2ccccn2)sc1C the results were VLA-4 inh inactive, Bfl-1 A1 inh inactive, SUMO Mot1 rescue inactive, Efflux pump inh inactive, AHR act inactive and ALR H2O2 inh 96.9.
`O=C1c2ccccc2CSc2c(O)cccc21` gave VLA-4 inh inactive, Bfl-1 A1 inh inactive, SUMO Mot1 rescue inactive, Efflux pump inh inactive, AHR act inactive and ALR H2O2 inh 79.5.
`COc1ccc(Cl)cc1NC(=O)Cn1c(=O)n2nc(C)nc2c2ccccc21` gave VLA-4 inh inactive, Bfl-1 A1 inh inactive, SUMO Mot1 rescue inactive, Efflux pump inh inactive, AHR act inactive and ALR H2O2 inh inactive.
